Measurements reported in PubChem BioAssay (NCI).
Compounds without any hit were thinned out: in the full panel of roughly 83,000, 20% have a hit.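 In brief: 96-well plates, 48 h treatment, single concentration, percent growth endpoint.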 Unmarked numbers belong to inactive results. Activity calls are given as the source filed them. How the source made its calls: active means growth percent below 10; inactive means the rest.

What was measured:
Test in all cases: NCI-60 one-dose screen, 48 h (100 = growth as untreated, 0 = no growth, -100 = all killed)
Settings in all cases: 10 µM
K-562 leukemia = tested on: K-562 leukemia
MALME-3M melanoma = tested on: MALME-3M melanoma
MDA-MB-231 breast = tested on: MDA-MB-231 breast
RXF 393 renal = tested on: RXF 393 renal
SF-268 CNS = tested on: SF-268 CNS
SF-295 CNS = tested on: SF-295 CNS
SF-539 CNS = tested on: SF-539 CNS
UACC-257 melanoma = tested on: UACC-257 melanoma
M14 melanoma = tested on: M14 melanoma
HCT-15 colon = tested on: HCT-15 colon
HT29 colon = tested on: HT29 colon
SNB-75 CNS = tested on: SNB-75 CNS
SNB-19 CNS = tested on: SNB-19 CNS
U251 CNS = tested on: U251 CNS
PC-3 prostate = tested on: PC-3 prostate
SK-MEL-5 melanoma = tested on: SK-MEL-5 melanoma
UACC-62 melanoma = tested on: UACC-62 melanoma
LOX IMVI melanoma = tested on: LOX IMVI melanoma
SK-MEL-28 melanoma = tested on: SK-MEL-28 melanoma
SK-MEL-2 melanoma = tested on: SK-MEL-2 melanoma

Structure (SMILES): CSC1=NCCCC1
- growth (K-562 leukemia): 104%
- growth (MALME-3M melanoma): 109%
- growth (MDA-MB-231 breast): 123%
- growth (RXF 393 renal): 108%
- growth (SF-268 CNS): 109%
- growth (SF-295 CNS): 110%
- growth (SF-539 CNS): 111%
- growth (UACC-257 melanoma): 100%
- growth (M14 melanoma): 108%
- growth (HCT-15 colon): 101%
- growth (HT29 colon): 120%
- growth (SNB-75 CNS): 99.9%
- growth (SNB-19 CNS): 110%
- growth (U251 CNS): 103%
- growth (PC-3 prostate): 100%
- growth (SK-MEL-5 melanoma): 106%
- growth (UACC-62 melanoma): 113%
- growth (LOX IMVI melanoma): 98.4%
- growth (SK-MEL-28 melanoma): 109%
- growth (SK-MEL-2 melanoma): 105%

Structure (SMILES): O=C1N=NC2=C1c1c3ccccc3c(O)n1CC2
- growth (K-562 leukemia): 93%
- growth (MALME-3M melanoma): 109%
- growth (MDA-MB-231 breast): 107%
- growth (RXF 393 renal): 106%
- growth (SF-268 CNS): 108%
- growth (SF-295 CNS): 99.4%
- growth (SF-539 CNS): 94.9%
- growth (UACC-257 melanoma): 8.27% (active)
- growth (M14 melanoma): 93.2%
- growth (HCT-15 colon): 113%
- growth (HT29 colon): 103%
- growth (SNB-75 CNS): 103%
- growth (SNB-19 CNS): 96.3%
- growth (U251 CNS): 105%
- growth (PC-3 prostate): 86.2%
- growth (SK-MEL-5 melanoma): 112%
- growth (UACC-62 melanoma): 96.4%
- growth (LOX IMVI melanoma): 105%
- growth (SK-MEL-28 melanoma): 108%
- growth (SK-MEL-2 melanoma): 110%

Structure (SMILES): O=C1NC(=O)N(Cc2ccccc2)CC1Br (stereo not given)
- growth (K-562 leukemia): 37.4%
- growth (MALME-3M melanoma): 77.8%
- growth (MDA-MB-231 breast): 89.3%
- growth (RXF 393 renal): 68%
- growth (SF-268 CNS): 80.2%
- growth (SF-295 CNS): 136%
- growth (SF-539 CNS): 86.5%
- growth (UACC-257 melanoma): 82.1%
- growth (M14 melanoma): 11.4%
- growth (HCT-15 colon): 45.2%
- growth (HT29 colon): 77.3%
- growth (SNB-75 CNS): 91.4%
- growth (SNB-19 CNS): 90.6%
- growth (U251 CNS): 59.6%
- growth (PC-3 prostate): 73.1%
- growth (SK-MEL-5 melanoma): 77.5%
- growth (UACC-62 melanoma): 72.8%
- growth (LOX IMVI melanoma): 25.8%
- growth (SK-MEL-28 melanoma): 97.7%
- growth (SK-MEL-2 melanoma): 70.4%

Structure (SMILES): CC(=O)c1nc2ccccc2n1CCNC(N)=O
- growth (K-562 leukemia): 44.1%
- growth (MALME-3M melanoma): 55.8%
- growth (MDA-MB-231 breast): 77.2%
- growth (RXF 393 renal): 90.9%
- growth (SF-268 CNS): 71.9%
- growth (SF-295 CNS): 127%
- growth (SF-539 CNS): 79.7%
- growth (UACC-257 melanoma): 94.8%
- growth (M14 melanoma): 73.8%
- growth (HCT-15 colon): 103%
- growth (HT29 colon): 35.9%
- growth (SNB-75 CNS): 24%
- growth (SNB-19 CNS): 91.7%
- growth (U251 CNS): 69.8%
- growth (PC-3 prostate): 72%
- growth (SK-MEL-5 melanoma): 82.7%
- growth (UACC-62 melanoma): 86.6%
- growth (LOX IMVI melanoma): 62.4%
- growth (SK-MEL-28 melanoma): 89.6%
- growth (SK-MEL-2 melanoma): 84%

Structure (SMILES): CCCCCCN(CCCCCC)CC(O)c1ccc2c3c(cccc13)CC2 (stereo not given)
- growth (K-562 leukemia): 46.2%
- growth (MALME-3M melanoma): 71.7%
- growth (MDA-MB-231 breast): 72.9%
- growth (RXF 393 renal): 67.2%
- growth (SF-268 CNS): 76.4%
- growth (SF-295 CNS): 49.4%
- growth (SF-539 CNS): 70%
- growth (UACC-257 melanoma): 67.9%
- growth (M14 melanoma): 28.2%
- growth (HCT-15 colon): 44.2%
- growth (HT29 colon): -4.58% (active)
- growth (SNB-75 CNS): 120%
- growth (SNB-19 CNS): 82.4%
- growth (U251 CNS): 49.5%
- growth (PC-3 prostate): 51.5%
- growth (SK-MEL-5 melanoma): 59.7%
- growth (UACC-62 melanoma): 65.2%
- growth (LOX IMVI melanoma): 21.4%
- growth (SK-MEL-28 melanoma): 71.7%
- growth (SK-MEL-2 melanoma): 55.8%

Structure (SMILES): CC1CN(Cc2ccccc2)C(=O)NC1=O (stereo not given)
- growth (K-562 leukemia): 108%
- growth (MALME-3M melanoma): 106%
- growth (MDA-MB-231 breast): 107%
- growth (RXF 393 renal): 124%
- growth (SF-268 CNS): 103%
- growth (SF-295 CNS): 126%
- growth (SF-539 CNS): 107%
- growth (UACC-257 melanoma): 102%
- growth (M14 melanoma): 111%
- growth (HCT-15 colon): 112%
- growth (HT29 colon): 109%
- growth (SNB-75 CNS): 106%
- growth (SNB-19 CNS): 92%
- growth (U251 CNS): 108%
- growth (PC-3 prostate): 92.7%
- growth (SK-MEL-5 melanoma): 106%
- growth (UACC-62 melanoma): 96%
- growth (LOX IMVI melanoma): 103%
- growth (SK-MEL-28 melanoma): 114%
- growth (SK-MEL-2 melanoma): 102%

Structure (SMILES): CSc1nn(-c2ccccc2)c2ncnc(Oc3ccccc3)c12
- growth (K-562 leukemia): 96.5%
- growth (MALME-3M melanoma): 104%
- growth (MDA-MB-231 breast): 98.3%
- growth (RXF 393 renal): 83.6%
- growth (SF-268 CNS): 92.5%
- growth (SF-295 CNS): 101%
- growth (SF-539 CNS): 98%
- growth (UACC-257 melanoma): 107%
- growth (M14 melanoma): 102%
- growth (HCT-15 colon): 93.2%
- growth (HT29 colon): 87.3%
- growth (SNB-75 CNS): 70.1%
- growth (SNB-19 CNS): 93.9%
- growth (U251 CNS): 86%
- growth (PC-3 prostate): 98%
- growth (SK-MEL-5 melanoma): 97%
- growth (UACC-62 melanoma): 101%
- growth (LOX IMVI melanoma): 98.4%
- growth (SK-MEL-28 melanoma): 111%
- growth (SK-MEL-2 melanoma): 80.6%

Structure (SMILES): Nc1c(C(=O)Nc2ccccc2)sc2nc3c(cc12)C(O)CCC3 (stereo not given)
- growth (K-562 leukemia): 11.1%
- growth (MALME-3M melanoma): 87.4%
- growth (MDA-MB-231 breast): 32.8%
- growth (RXF 393 renal): -6.4% (active)
- growth (SF-268 CNS): 46.4%
- growth (SF-295 CNS): 8.61% (active)
- growth (SF-539 CNS): -5.31% (active)
- growth (UACC-257 melanoma): 71.1%
- growth (M14 melanoma): 22.1%
- growth (HCT-15 colon): 23.5%
- growth (HT29 colon): 6.61% (active)
- growth (SNB-75 CNS): 36.6%
- growth (SNB-19 CNS): 58.6%
- growth (U251 CNS): 23.9%
- growth (PC-3 prostate): 31.8%
- growth (SK-MEL-5 melanoma): 42.4%
- growth (UACC-62 melanoma): 55.4%
- growth (LOX IMVI melanoma): 47.5%
- growth (SK-MEL-28 melanoma): 62.6%
- growth (SK-MEL-2 melanoma): 37.8%
